{"source": "PubChem BioAssay AID431", "about": "(Sanford-Burnham Center for Chemical Genomics, 2006)", "note": "The campaign covered roughly 63,000 compounds. About 1,100 (1.7%) were called active. Only a selection was taken, and actives are over-represented in it overall. Measured potencies and affinities stand elsewhere. Unmarked numbers belong to inactive results.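 How the source made its calls: active means compounds whose percent cytotoxicity in the single-dose primary screen, scaled between solvent and toxic-drug controls, exceeds 50; inactive means the rest.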"}
{"test": "viability loss of HPDE-C7K cells – cell-based, fluorescence, HTS, primary screen (AID 431);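 further: 0% = DMSO solvent wells and 100% = doxorubicin-treated wells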", "details": "HPDE-C7K KRASV12 cells, Alamar Blue viability, 48 h; at 10 µM; stronger effect = higher value"}
{"smiles": "COCCNC(=O)c1cc(-c2ccc(Cl)c(Cl)c2)on1", "cytotoxicity": "-9.5%"}
{"smiles": "CCCCCC(=O)O[C@]1(C(C)=O)CC[C@H]2[C@@H]3CCC4=CC(=O)CC[C@]4(C)[C@H]3CC[C@@]21C", "cytotoxicity": "118% (active)"}
{"smiles": "COc1ccc(NC(=O)C2CCCN2C(=O)NCc2ccccc2)c(OC)c1", "note": "(centres undefined)", "cytotoxicity": "-13.7%"}
{"smiles": "CSCCOC(=O)c1[nH]c2c(c1C)C(=O)CC(c1ccco1)C2", "note": "(centres undefined)", "cytotoxicity": "59.3% (active)"}
{"smiles": "CCc1nnc(NC(=O)c2c(O)c3cccc4c3n(c2=O)CC4)s1", "cytotoxicity": "50% (active)"}
{"smiles": "CCOC(=O)c1ccc(Oc2cc(C)nc(SC)n2)cc1", "cytotoxicity": "55.4% (active)"}
{"smiles": "O=C(NCc1ccco1)c1ccc2c(c1)C(=O)c1ccccc1-2", "cytotoxicity": "5.3%"}
{"smiles": "CSc1nc(N)nc(SCC(=O)C23CC4CC(CC(C4)C2)C3)c1C#N", "cytotoxicity": "76.6% (active)"}
{"smiles": "COc1ccc(-c2cc(=O)n(-c3nc4ccccc4[nH]3)[nH]2)cc1", "cytotoxicity": "10.5%"}
{"smiles": "Cc1cc(C)c(C)c(S(=O)(=O)NCc2cccnc2)c1C", "cytotoxicity": "-6.4%"}
{"smiles": "COc1cccc2c1C(=O)c1c(O)c3c(c(O)c1C2=O)C[C@@](O)(C(=O)CO)C[C@@H]3O[C@H]1C[C@H](N)[C@H](O)[C@H](C)O1", "cytotoxicity": "98.7% (active)"}
{"smiles": "CC(C)C1CC(c2csc(N)n2)CCO1", "note": "(centres undefined)", "cytotoxicity": "7.1%"}
{"smiles": "COC(=O)C1=C(C)NC(=O)C1(NC(=O)CN1CCCC1=O)C(F)(F)F", "note": "(centres undefined)", "cytotoxicity": "13.1%"}
{"smiles": "CCOC(=O)c1[nH]c(C)c(C(=O)NCCN2CCOCC2)c1C", "cytotoxicity": "8.4%"}
{"smiles": "CC(C)c1ccc(O)c(N)c1", "cytotoxicity": "8%"}
{"smiles": "Cc1cc(C)c(C#N)c(SCC(=O)CC(=O)OC(C)C)n1", "cytotoxicity": "29.7%"}
{"smiles": "Cc1ccc(C(c2nnnn2C(C)(C)C)N(Cc2ccco2)Cc2cccs2)cc1", "note": "(centres undefined)", "cytotoxicity": "1.5%"}
{"smiles": "CC(=O)c1cc2c(cc1NS(=O)(=O)c1ccc3c(c1)OCCO3)OCO2", "cytotoxicity": "37.2%"}
{"smiles": "CCc1cn([C@H]2C[C@H](O)[C@@H](CO)O2)c(=O)[nH]c1=O", "cytotoxicity": "-1.3%"}
{"smiles": "O=C(c1ccco1)N1c2ccccc2Sc2ccccc21", "cytotoxicity": "4.1%"}
{"smiles": "O=C1Nc2ccccc2C12OCC(COc1ccc(Cl)cc1)O2", "note": "(centres undefined)", "cytotoxicity": "36.3%"}
{"smiles": "COc1ccc(-c2csc3ncnc(NCCN4CCOCC4)c23)cc1", "cytotoxicity": "25.8%"}
{"smiles": "COc1cc2nc(CC(C)C)n(NC(=O)c3ccccc3)c(=O)c2cc1OC", "cytotoxicity": "-0.2%"}
{"smiles": "COc1ccc(NC(=O)CSC2=C(C#N)C(c3ccco3)C3=C(CCCC3=O)N2)c(OC)c1", "note": "(centres undefined)", "cytotoxicity": "-2.7%"}
{"smiles": "Cn1c(=O)n(-c2ccccc2)c(=O)c2c3c(sc21)COC(C)(C)C3", "cytotoxicity": "-13.9%"}
{"smiles": "Cc1ccc(S(=O)(=O)CC(c2ccccc2)N2CCOCC2)cc1", "note": "(centres undefined)", "cytotoxicity": "-3.6%"}
{"smiles": "Cc1ccc2c(c1)c1c3n2CCN(C(=O)C2CC2)C3CCC1", "note": "(centres undefined)", "cytotoxicity": "-2.9%"}
{"smiles": "Cn1cnnc1SCc1ccc(C#N)cc1", "cytotoxicity": "2.3%"}
{"smiles": "Cc1cc(C(=O)COc2ncnc3sccc23)c(C)n1C1CC1", "cytotoxicity": "-0.1%"}
{"smiles": "CCSc1nnc(NC(=O)c2cccs2)s1", "cytotoxicity": "22.4%"}
{"smiles": "COc1ccc(NC(=O)c2cc(-c3ccccc3OC)on2)cc1", "cytotoxicity": "38.7%"}
{"smiles": "CN(C)CC(=O)c1ccc(-c2ccccc2)cc1", "cytotoxicity": "-1.7%"}
{"smiles": "COc1ccccc1C1C=C(c2ccccc2)Nc2nnnn21", "note": "(centres undefined)", "cytotoxicity": "25.4%"}
{"smiles": "CCOC(=O)c1c(C)[nH]c(C)c1-c1ccccc1OC", "cytotoxicity": "-2.6%"}
{"smiles": "Cc1ccccc1NC(=O)c1c(F)c(F)c(F)c(F)c1F", "cytotoxicity": "-12%"}
{"smiles": "O=C(CSC1=Nc2ccccc2C2=NC(CC(=O)NCc3ccco3)C(=O)N12)NCC1CCCO1", "note": "(centres undefined)", "cytotoxicity": "-7.9%"}
{"smiles": "Cc1ccccc1OCC(O)Cn1c(N2CCN(c3ccccc3)CC2)nc2c1c(=O)[nH]c(=O)n2C", "note": "(centres undefined)", "cytotoxicity": "78.8% (active)"}
{"smiles": "O=C(CCN1CCc2ccccc2C1)Nc1ccc2c(c1)OCO2", "cytotoxicity": "-0.3%"}
{"smiles": "Cc1cccc2cc(C#N)c(SCC(=O)N3CCC(C)CC3)nc12", "cytotoxicity": "2.7%"}
{"smiles": "CC(=O)c1ccc(Oc2cc(C)nc(-n3nc(C)cc3C)n2)cc1", "cytotoxicity": "56.4% (active)"}
{"smiles": "Oc1ccc(CN2CCCc3ccccc32)c2cccnc12", "cytotoxicity": "36.7%"}
{"smiles": "ONC(=Nc1ccccc1)C(=Nc1ccccc1)NO", "cytotoxicity": "-6.3%"}
{"smiles": "COc1ccc(CN(C(=O)CSc2nnc(-c3ccc(F)cc3)o2)c2ccc(F)cc2)cc1", "cytotoxicity": "-9.8%"}
{"smiles": "Cc1cc(C)c2ccc(C)[n+]([O-])c2c1O", "cytotoxicity": "-6.5%"}
{"smiles": "CCn1c(=NC(=O)CSC(C)=O)sc2cc(F)ccc21", "cytotoxicity": "-9.8%"}
{"smiles": "COC(=O)c1nnn(-c2nc(N3CCCCC3)nc(N3CCCCC3)n2)c1C", "cytotoxicity": "-3.1%"}
{"smiles": "Clc1ccc2nc(NC3=NCN(CCN4CCOCC4)CN3)nc(-c3ccccc3)c2c1", "cytotoxicity": "8.5%"}
{"smiles": "CCn1cc(C(=O)NCc2ccccc2OC)c(=O)c2ccc(C)nc21", "cytotoxicity": "-1.4%"}
{"smiles": "N#CC1=C(N)C(C#N)(C#N)C2(C(=O)Nc3ccccc32)C2CCCC=C12", "note": "(centres undefined)", "cytotoxicity": "-18.9%"}
{"smiles": "O=C(NCCCN1CCCC1=O)C1CCN(S(=O)(=O)N2CCOCC2)CC1", "cytotoxicity": "-9.6%"}
{"smiles": "COc1ccc(C2C(C(C)=O)=C(C)Nc3ncnn32)cc1OC", "note": "(centres undefined)", "cytotoxicity": "-18.7%"}
{"smiles": "CCN1CCN(c2ncnc3c2cnn3-c2ccc(C)cc2C)CC1", "cytotoxicity": "11.6%"}
{"smiles": "O=C(N1CCOCC1)N1CCN(S(=O)(=O)N2CCOCC2)CC1", "cytotoxicity": "-4.2%"}
{"smiles": "O=C(CCN1CCCC1)Nc1cccc(Br)c1", "cytotoxicity": "3.2%"}
{"smiles": "O=C(Cn1ncc2c(=O)oc3ccccc3c21)NC1CC1", "cytotoxicity": "-0.5%"}
{"smiles": "Cc1cccc(CN2CCN(C(c3ccccc3)c3ccc(Cl)cc3)CC2)c1", "note": "(centres undefined)", "cytotoxicity": "85.4% (active)"}
{"smiles": "N=c1cc(C2(O)CCCCC2)n2c(nc3ccccc32)s1", "cytotoxicity": "59% (active)"}
{"smiles": "CCOC(=O)c1c(NC(N)=O)sc(C)c1C", "cytotoxicity": "7.3%"}
{"smiles": "CCOC(=O)N1CCN(Cc2nc(N)nc(Nc3ccc(Oc4ccccc4)cc3)n2)CC1", "cytotoxicity": "28%"}
{"smiles": "Cc1c(C(=O)OC(C)C)[nH]c2c1C(=O)CCC2", "cytotoxicity": "18%"}
{"smiles": "CCSc1nnc(-c2ccc(S(=O)(=O)N3CCOCC3)cc2)n1CC1CCCO1", "note": "(centres undefined)", "cytotoxicity": "14%"}
{"smiles": "CCOC(=O)c1[nH]c(C)c(C(=O)N2CCOCC2)c1C", "cytotoxicity": "4.4%"}
{"smiles": "N=c1n(CCN2CCCCC2)c2ccccc2n1CC(O)COc1ccccc1", "note": "(centres undefined)", "cytotoxicity": "16%"}
{"smiles": "Cc1onc(-c2ccccc2Cl)c1C(N)=O", "cytotoxicity": "8%"}
{"smiles": "COc1ccc(Nc2cc(=O)n(C3CCCCC3)c(=O)[nH]2)c(OC)c1", "cytotoxicity": "-8.6%"}
{"smiles": "Cc1ccc(-n2ncc(C(=O)N3CCc4ccccc4C3)c2NC(=O)c2ccco2)cc1C", "cytotoxicity": "80.3% (active)"}
{"smiles": "COc1ccc(Cl)cc1S(=O)(=O)N1CCN(C(=O)c2cc(OC)c(OC)c(OC)c2)CC1", "cytotoxicity": "-3.4%"}
{"smiles": "COCC(=O)Nc1sc2c(c1C(=O)OC)CCCC2", "cytotoxicity": "-0.8%"}
{"smiles": "O=C(c1ccco1)N1CCN(C(=O)c2cc(-c3ccncc3)nc3ccc(Br)cc23)CC1", "cytotoxicity": "1.3%"}
{"smiles": "CCOc1ccc(C2CC(c3ccc(F)cc3)n3ncnc3N2)cc1", "note": "(centres undefined)", "cytotoxicity": "3.1%"}
{"smiles": "O=C(c1ccccc1)c1ccc(OCC(O)CN2CCOCC2)cc1", "note": "(centres undefined)", "cytotoxicity": "10.8%"}
{"smiles": "CCCCc1nc(NCCNC(=O)c2ccco2)c(C#N)c2c1CSC(C)(C)C2", "cytotoxicity": "80.9% (active)"}
{"smiles": "Cc1c(NC(=O)c2ccccc2N)cccc1C(=O)O", "cytotoxicity": "6.3%"}
{"smiles": "O=C(NCc1ccccn1)c1ccc(/C=N/O)nc1", "cytotoxicity": "0.9%"}
{"smiles": "COc1ccccc1Oc1cc(C#N)c(C#N)cc1-n1nnc2ccccc21", "cytotoxicity": "-24.3%"}
{"smiles": "CCN(CC)S(=O)(=O)c1ccc(OCC(=O)NCc2ccccc2)cc1", "cytotoxicity": "7.9%"}
{"smiles": "CCOC(=O)N1CCC(NC(=O)C2=C(C)C(=O)OC23CCC(C)CC3)CC1", "note": "(centres undefined)", "cytotoxicity": "-10.3%"}
{"smiles": "O=S(=O)(Cc1ccccc1)N1CCn2c(nc3ccccc32)C1", "cytotoxicity": "9.3%"}
{"smiles": "C(=C\\CSc1nnnn1-c1ccccc1)/CSc1nnnn1-c1ccccc1", "cytotoxicity": "-12.8%"}
{"smiles": "CC(C)CC(NC(=O)C1CCC(C)CC1)C(=O)Nc1ccccn1", "note": "(centres undefined)", "cytotoxicity": "-19.7%"}
{"smiles": "Cc1ccc(N)c(C(O)(C(F)(F)F)C(F)(F)F)c1", "cytotoxicity": "-9.9%"}
{"smiles": "COc1ccc(CCNS(=O)(=O)c2ccc3c(c2)OCCO3)cc1OC", "cytotoxicity": "-28.8%"}
{"smiles": "CCOc1ccc(-c2nnn(CC(=O)Nc3cc(OC)cc(OC)c3)n2)cc1OCC", "cytotoxicity": "-1.3%"}
{"smiles": "Cc1nc(NC(=O)c2csc3ccccc23)sc1C", "cytotoxicity": "2.8%"}
{"smiles": "CCOc1ccc(-n2c(Cc3cc(=O)[nH]c(=O)[nH]3)nnc2SC(C)C)cc1", "cytotoxicity": "-20.5%"}
{"smiles": "Cc1ccc(C)c(Cn2c(=O)n(CCCC(=O)NCc3ccco3)c(=O)c3ccccc32)c1", "cytotoxicity": "56.3% (active)"}
{"smiles": "c1ccc(-c2oc3ncnc(NCCCN4CCOCC4)c3c2-c2ccccc2)cc1", "cytotoxicity": "59.8% (active)"}
{"smiles": "CC(C)Cc1nc(C(N)=O)c2[nH]c(=O)n(-c3ccc(F)cc3)c2n1", "cytotoxicity": "-1.8%"}
{"smiles": "COc1cc(C(=O)Nc2cccc(-c3nc4cc(C)ccc4o3)c2)cc(OC)c1OC", "cytotoxicity": "43.8%"}
{"smiles": "CCOC(=O)c1[nH]c(C)c(/C=N/O)c1C", "cytotoxicity": "0.1%"}
{"smiles": "c1ccc(N2CCN(c3nnnn3-c3ccccc3)CC2)cc1", "cytotoxicity": "-3.6%"}
{"smiles": "CCn1c(SCC(=O)Nc2ccccc2OC)nnc1-c1cnccn1", "cytotoxicity": "-28%"}
{"smiles": "O=P(O)(CCc1ccccc1)CN1CCCCC1", "cytotoxicity": "2.1%"}
{"smiles": "CCOc1ccc(C(=O)N2CCN(c3ccccc3)CC2)cc1OCC", "cytotoxicity": "-18%"}
{"smiles": "COc1cc(-c2nnc3sc(-c4ccncc4)nn23)cc(OC)c1OC", "cytotoxicity": "-1.5%"}
{"smiles": "C=CCn1c(N)c(C(=O)NCc2ccco2)sc1=S", "cytotoxicity": "7.1%"}
{"smiles": "COc1ccc(-c2nc3c(c(SCC(=O)N4CCOCC4)n2)COC(C)(C)C3)cc1", "cytotoxicity": "52.7% (active)"}
{"smiles": "CCCC(=O)Nc1cc(-c2nn(C)c(=O)c3ccccc23)ccc1N1CCCCC1", "cytotoxicity": "-4.5%"}
{"smiles": "COc1ccc(-c2cc(C(=O)N3CCN(C(c4ccccc4)c4ccccc4)CC3)no2)cc1", "cytotoxicity": "2.7%"}
